# Hits are enriched below; roughly 2.7% of the tested compounds scored in any of these assays.
# CF NFkB inh = inhibitors of cystic fibrosis induced NF-kB; KKLEB NF-kB-GFP reporter, PAF-induced, GFP fluorescence overnight; inhibition, % at 5 µM; hit rate 0.86% among 360,000; AID 588850;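 active means at least 50% inhibition at 5 µM, scaled per plate between neutral and stimulator controls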;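 further: PAF is a Pseudomonas aeruginosa culture filtrate used as stimulus; plate controls were PAF-stimulated DMSO wells for no effect and unstimulated DMSO wells for full effect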
# HIF-2a inh = inhibitors of HIF-2a; 786-0 RCC cells HIF-2a reporter, luciferase luminescence, overnight; inhibition, % at 18.8 µM; hit rate 0.72% among 360,000; AID 624352;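 active means inhibition of the luminescence signal of 40% or more relative to plate controls, in a single-dose primary screen at 18.75 µM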
# Peg3 promoter = reduces Peg3 promoter-driven luciferase expression in HeLa; AID 588405; inhibition, % at 20 µM; hit rate 1.7% among 360,000; HeLa PEG-Prom luciferase reporter, luminescence, overnight;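 active means inhibition of at least 50% at 20 µM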
# Shn3 inh set2 = reduces Shn3 3'UTR luciferase signal in osteoblasts | Clone20 osteoblast Shn3 3'UTR firefly luciferase, 24 h | inhibition, % at 12.5 µM | hit rate 0.52% among 360,000;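 active means mean inhibition of at least 75% with every replicate also reaching 75%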;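 further: 0% = median of neutral control wells and 100% = pilot-screen positive control compound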
# TRPM1 prom inh = reduces MITF-dependent TRPM1 promoter luciferase signal. SK-MEL-5 TRPM1 promoter luciferase, 24 h. AID 488899. hit rate 0.83% among 330,000. inhibition, % at 12.5 µM;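 active means mean inhibition across replicates of 60% or more, whatever share of single replicates reaches that level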
# KKLEB tox = counter-screen for CF NF-kB inhibitors: cytotoxicity; AID 602141; hit rate 0.36% among 360,000; activity change (cytotoxicity), % at 5 µM; KKLEB CF airway cells viability, ATPlite luminescence, overnight; active compounds read low; cells stimulated with P. aeruginosa culture filtrate;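 active means corrected activity change at or below -50% at 5 µM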
# Active calls of the source: *; ? = inconclusive; . = no result given.
SMILES,CF NFkB inh,HIF-2a inh,Peg3 promoter,Shn3 inh set2,TRPM1 prom inh,KKLEB tox
CCC(C)[C@H](NC(=O)[C@@H]1CSC2c3ccccc3C(=O)N21)C(=O)N1CCCCC1 (some centres not stated),7.5,5.3,11.5,3.9,-6.0,10.5
CCOC(=O)c1c(NC(=O)Cc2ccccc2)sc2c1CC(C)(C)NC2(C)C,9.7,0.6,21.2,6.1,-3.0,-21.8
COc1ccc(S(=O)(=O)N2CCN(C(=O)c3cc(-c4ccc(Br)cc4)n[nH]3)CC2)cc1OC,16.8,14.8,35.0,90.6*,21.7,-0.9
CCOC(=O)c1c(NC(=O)CSc2nnnn2-c2ccccc2)sc2c1CC(C)(C)NC2(C)C,8.0,2.6,54.8*,20.0,-3.7,-17.3
CC(=O)Nc1cccc(-c2ccnc3c2CC(C)(C(=O)Nc2ccccc2)O3)c1 (configuration not stated),-39.1,18.8,29.4,10.6,.,9.8
Cc1ccc(C(C(=O)NCc2ccco2)N(C(=O)CNC(=O)c2cccs2)c2c(C)cc(C)cc2C)cc1 (configuration not stated),28.3,6.5,57.7*,53.4,32.1,-34.3
COc1ccc(C(=O)N2[C@@H](C(C)C)COc3cc(Br)ccc3S2(=O)=O)cc1,39.1,-18.0,55.3*,1.4,-6.5,14.4
CCC(C)(C)NC(=O)C(c1ccc(F)cc1)N(Cc1ccc(OC)cc1)C(=O)c1cnccn1 (configuration not stated),-2.9,-124.9,-76.1,-28.9,-6.8,6.4
Cc1nnsc1C(=O)Nc1ccc(S(=O)(=O)N2CCC(C)CC2)cc1,-13.6,12.4,4.1,48.6,29.1,2.5
COc1ccc2nc(C)cc(Sc3nc4ccccc4s3)c2c1,64.2*,33.0,67.3*,76.1,3.8,-44.3
O=C(Cc1ccc(S(=O)(=O)N2CCOCC2)s1)N1CCN(S(=O)(=O)c2ccc(Cl)cc2)CC1,1.9,14.1,-4.3,-2.9,20.7,-19.9
COC1=CC(=O)c2nc(Cl)ccc2C1=O,83.2*,89.9*,107.2*,98.3*,.,-91.2*
CCOc1ccc(NC(=O)CSc2nc3ccccc3nc2N2CCOCC2)cc1,5.1,-0.5,18.1,6.2,-1.9,2.5
O=C(/C=C/c1ccco1)NC(=S)Nc1nc(-c2ccc3ccccc3c2)cs1,46.8,-71.0,-25.6,-5.2,-2.7,-63.6*
CN(/N=C/c1cc(Br)cc(Br)c1O)c1cccc(C(F)(F)F)n1,46.3,13.2,57.5*,9.3,4.2,-11.6
CC1Sc2ccc(S(=O)(=O)N3CCC(C(=O)NCc4ccc(Cl)cc4)CC3)cc2NC1=O (configuration not stated),6.6,12.4,-17.2,51.0,6.4,8.8
CCN(CC)c1ccc2cc(C(C)=O)c(=O)oc2c1,9.4,-119.2,-90.2,11.1,-9.4,-7.9
COC(=O)c1c(-c2cccc3ccccc23)csc1NC(=O)Cc1ccc(OC)c(OC)c1,26.3,14.8,34.3,86.6*,16.6,-4.7
Cc1ccc(C(C[N+](=O)[O-])c2c(-c3ccccc3O)[nH][nH]c2=O)cc1 (configuration not stated),28.2,-20.5,96.2*,35.0,-0.2,-9.6
CCCCCCCCCCOC(=O)Cn1c(COc2ccccc2)[n+](C)c2ccccc21,71.2*,-12.0,100.0*,?,11.5,-61.8*
COc1ccc(/C=C2/CSC/C(=C/c3ccc(OC)c(OC)c3)C2=O)cc1OC,92.8*,91.8*,99.6*,97.8*,99.0*,-91.6*
COc1cc(Br)cc(/C=N/NC(=O)Cc2ccc(C(F)(F)F)cc2[N+](=O)[O-])c1O,-5.1,18.2,54.3*,20.4,13.1,6.3
Cc1ccc(S(=O)(=O)N2CCOCC2)cc1NC(=O)COC(=O)COc1cccc2c1OC(C)(C)C2,-24.2,8.1,-11.7,1.9,-0.8,18.8
Cc1cccc2cc(CN(Cc3ccccc3)C(=S)NCCCN(C)C)c(=O)[nH]c12,10.7,11.0,17.6,-6.1,-22.2,-8.6
CCNC(=O)c1cc2c(c(-c3cccc(-c4ccccc4F)c3)n1)[C@H](CCO)N(C(=O)CC)C2,.,-5.6,.,.,.,.
SMILES,CF NFkB inh,HIF-2a inh,Peg3 promoter,Shn3 inh set2,TRPM1 prom inh,KKLEB tox
CCN1c2ccccc2N(C)C1(C)c1ccccc1 (configuration not stated),-17.6,25.8,-4.8,89.1*,59.5,-1.4
O=C(Nc1cccnc1)Nc1cccc(F)c1,-1.7,-72.9,-26.2,3.2,-1.4,-9.8
CN(C)CCOC1(Cc2ccc(F)cc2)CCC(C(C)(C)C)CC1 (configuration not stated),9.4,-2.7,8.3,10.0,37.3,15.2
CCc1ccc2c(c1)C1(NN=C(c3cccc4ccccc34)S1)C(=O)N2 (configuration not stated),-3.0,9.6,51.4*,66.0,51.3,6.2
CC1CCCCN1CCCNC(=O)CN1C(=O)c2cccnc2Oc2ccc(Cl)cc21 (configuration not stated),1.8,9.7,-9.7,5.2,-4.9,-3.1
CCN(CC)CCNC(=O)CCc1c(C)nc2c(c(C)nn2-c2ccc(C)cc2)c1C,17.4,27.7,73.2*,-62.6,1.9,-11.1
CCC1(c2ccccc2)ON(c2c(Br)cccc2Br)C1=O (configuration not stated),23.5,32.6,73.0*,-26.1,23.3,6.7
COCC(=O)N1CCC(Oc2ccc(C(=O)N(C)C(C)c3ccon3)cc2)CC1 (configuration not stated),17.1,-6.9,0.5,1.2,-8.0,10.6
Cn1cc(C(=O)N/N=C/c2ccc(Br)c([N+](=O)[O-])c2)c2ccccc21,-2.5,33.8,52.0*,1.4,.,7.9
CCOc1ccc2oc(C(=O)Nc3cc(C)ccn3)c(C)c2c1,-32.8,-190.4,-220.3,-107.9,-105.5,-42.1
COc1ccc(C(C(=O)NC(C)(C)C)N(CCC(C)C)C(=O)CCC(=O)Nc2cc(C)on2)cc1 (configuration not stated),6.0,6.3,25.2,3.8,-2.2,7.6
CCOC(=O)CC1COc2ccccc2N1C(=O)c1cccc([N+](=O)[O-])c1 (configuration not stated),10.9,3.3,10.0,-0.9,10.3,4.0
CCOC(=O)C1CCN(S(=O)(=O)c2cc(C(=O)N3CCCCC3)ccc2OC)CC1,5.1,11.4,8.8,13.4,-6.0,6.9
CC1(C(=O)NS(=O)(=O)c2cccc(F)c2)CCN1C(=O)C1CCCCC1 (configuration not stated),-0.3,6.6,7.2,4.8,.,6.4
O=C1NCCOC(=O)[C@@H](Cc2ccc(F)cc2)CC/C=C/C[C@@H]1CC(=O)N(CCO)Cc1ccccc1,-4.8,5.5,-14.0,90.9*,-1.6,0.4
Nc1nc(=S)[nH]c2c1C1(CCCC1)Cc1ccccc1-2,2.1,18.2,18.5,-7.3,7.3,1.3
CCN(CC(=O)Nc1ccc2c(c1)OCCO2)C(=O)c1ccc([N+](=O)[O-])s1,-9.8,-20.7,-32.0,-3.2,70.7*,-4.2
CCn1c(-c2ccccc2)csc1=Nc1ccc(S(=O)(=O)O)cc1,3.9,22.2,21.9,1.9,7.5,9.0

# From PubChem BioAssay
